# LYPLA1 counter = LYPLA1 (human) inhibition in PME1 counter-screen; inhibition, % at 5.9 µM; O75608; recombinant LYPLA1, FP-Rh probe fluorescence polarization; AID 2174; actives 0.16% (n = 320,000);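 active = inhibition above the mean of all tested compounds plus 3 SD, set per campaign, cut at about 14% in these data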;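 note: inhibitors block serine hydrolase probe labeling of LYPLA1 so polarization falls; 0% = enzyme with DMSO and 100% = wells lacking LYPLA1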
# Target sequence (O75608 whole entry, looked up): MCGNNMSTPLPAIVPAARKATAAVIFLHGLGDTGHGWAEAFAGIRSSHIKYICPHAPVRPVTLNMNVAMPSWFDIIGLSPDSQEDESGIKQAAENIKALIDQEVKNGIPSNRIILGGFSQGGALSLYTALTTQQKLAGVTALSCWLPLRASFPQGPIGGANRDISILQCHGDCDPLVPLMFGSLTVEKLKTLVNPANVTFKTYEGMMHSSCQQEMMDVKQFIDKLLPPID
# Fam108B counter = Fam108B inhibition, counter-screen for RBBP9 inhibitors. inhibition, % at 9.51 µM. actives 0.33% (n = 300,000). recombinant Fam108B, FP-Rh probe fluorescence polarization;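 active = inhibition above the screen mean inhibition plus 3 SD, computed separately per campaign, cut at about 18% in these data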;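 note: inhibitors lower polarization as less probe binds the enzyme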
# PP1 inh = counter-screen for PP5 inhibitors: inhibitors of human PP1-alpha; purified PP1alpha, OMFP fluorescence; inhibition, % at 6.7 µM; actives 0.9% (n = 320,000); AID 2235;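 active = inhibition above the mean inhibition of all tested compounds plus 3 SD, computed separately for each screening campaign, cut at about 15% in these data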
# Target sequence (P62136 whole entry, looked up): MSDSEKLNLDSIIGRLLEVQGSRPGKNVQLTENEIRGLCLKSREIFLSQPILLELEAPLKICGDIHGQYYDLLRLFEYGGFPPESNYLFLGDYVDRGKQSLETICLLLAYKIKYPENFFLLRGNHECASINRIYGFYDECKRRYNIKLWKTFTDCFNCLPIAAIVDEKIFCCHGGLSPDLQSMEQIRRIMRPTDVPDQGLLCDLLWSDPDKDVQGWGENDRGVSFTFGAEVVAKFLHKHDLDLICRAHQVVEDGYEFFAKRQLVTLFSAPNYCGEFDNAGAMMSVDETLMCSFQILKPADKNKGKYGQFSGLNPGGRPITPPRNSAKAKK
# LYPLA2 counter = blocks human lysophospholipase 2, a PME1 counter-screen; recombinant LYPLA2, FP-Rh probe fluorescence polarization; O95372; actives 0.38% (n = 320,000); inhibition, % at 5.9 µM;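 active = inhibition above the screen-wide mean plus 3 SD, limit set per campaign, cut at about 26% in these data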;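 note: 0% = LYPLA2 with DMSO and 100% = wells lacking LYPLA2 enzyme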
# PME-1 inh = blocks human protein phosphatase methylesterase 1; inhibition, % at 5.9 µM; Q9Y570; recombinant PME-1, FP-Rh probe fluorescence polarization; actives 0.53% (n = 320,000);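 active = inhibition above the campaign mean of all compounds plus 3 SD, cut at about 26% in these data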;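 note: competitive labeling of PME-1 active site by serine hydrolase directed probe; 0% = PME-1 with DMSO and 100% = wells lacking PME-1 enzyme; inhibitors block probe labeling so polarization falls and inhibition rises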
# PP5 primary = inhibitors of human protein phosphatase 5 (PP5); P53041; purified PP5c, OMFP substrate fluorescence; inhibition, % at 6.7 µM; actives 0.18% (n = 320,000); AID 1987;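 active = inhibition above the campaign's mean inhibition across all tested compounds plus 3 SD, cut at about 9.5% in these data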;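 note: 0% = DMSO only and 100% = 100 µM cantharidin control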
# PP1 inh confirm = human PP1 phosphatase inhibition, confirmation. shares compounds with PP1 inh. purified PP1alpha, OMFP substrate fluorescence. inhibition, % at 6.7 µM. actives 52% (n = 1,900). AID 2358;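 active = mean PP1 inhibition above a set limit taken from the earlier primary screen, cut at about 15% in these data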
# PP5 inh counter = PP5 phosphatase inhibition, counter-screen for PP1 inhibitors | shares compounds with PP1 inh | purified PP5c, OMFP fluorescence | inhibition, % at 6.7 µM | actives 4% (n = 1,900);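 active = mean PP5 inhibition over triplicate wells above about 9.5% taken from the earlier PP1 screen, limit read from the data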
# An asterisk follows results filed as active; . = no result given. An excerpt weighted towards active compounds, which were near 1.8% of everything screened.
SMILES,LYPLA1 counter,Fam108B counter,PP1 inh,LYPLA2 counter,PME-1 inh,PP5 primary,PP1 inh confirm,PP5 inh counter
COc1ccc(-c2c(C(F)(F)F)[nH]n3c(=O)cc(-c4ccccc4)nc23)cc1,1,12,25*,2,10,7,42*,3
O=C(COC(=O)CCS(=O)(=O)c1ccccc1)NC(=O)c1ccc(OC(F)F)cc1,-2,-2,-4,-2,0,-2,.,.
CCCCC[C@H](O)/C=C/[C@@H]1[C@@H](C/C=C\CCCC(=O)OC)[C@@H](O)C[C@H]1O,-1,1,46*,6,-2,7,43*,-2
O=C(Nc1ccc(CN2CCCCC2)cc1)c1sc2ccccc2c1Cl,-6,-3,3,-1,-1,0,.,.
N=C1C(c2nc3ccccc3s2)=C(O)CN1NC(=O)c1ccccc1[N+](=O)[O-],-3,-3,21*,-10,-3,3,25*,4
O=C(/C=C/c1cn(-c2ccccc2)nc1-c1ccccc1)Nc1ccc(C(=O)O)cc1,-30,-30,19*,-64,-68,4,9,4
CCCCNc1c(-c2ccc(OC)c(SC3CCCCC3)c2)nc2cnccn12,-5,10,26*,2,7,5,17*,4
Cn1c(N)c(C(=O)COC(=O)c2cc(C(F)(F)F)nc3ccccc23)c(=O)n(Cc2ccccc2)c1=O,-10,-32,4,-23,-17,2,.,.
NC(=O)CC(NC(=O)Cc1ccc(Cl)cc1)c1ccc(N2CCC(Cc3ccccc3)CC2)c([N+](=O)[O-])c1 (stereo unspecified),-5,-1,22*,-3,-4,0,3,0
COc1ccc2nc(NC(=O)c3cc(C)oc3C)sc2c1,-3,-4,-5,-7,-1,0,.,.
CCc1ccc(N=C2NC(=O)/C(=C/c3ccc(OCC(=O)O)cc3)S2)cc1,2,1,39*,6,-24,2,3,-1
CCOc1ccc(S(=O)(=O)NCCCN2CCOCC2)cc1,-4,5,23*,6,1,3,-4,-7
COc1ccc(-c2cnnc(N/N=C/c3ccc(O)cc3)n2)cc1,-8,2,4,-7,7,3,.,.
Cc1ccc(C2(c3ccccc3)NC(=O)N(CC(=O)N3CC(=O)Nc4ccccc43)C2=O)cc1C (stereo unspecified),-7,.,-1,-3,-4,3,.,.
Cc1cc(C)n(-c2nc(Nc3ccccc3C(F)(F)F)nc(-n3nc(C)cc3C)n2)n1,-4,3,30*,-5,-2,5,17*,2
O=C(N/N=C/c1ccc2cccc(OCc3ccccc3)c2n1)c1ccc(Cl)cc1,-20,-28,24*,-58,7,3,2,0
Cc1cc(C)c(NC(=O)CCCn2c(=O)oc3ccccc32)c(C)c1,-2,.,4,2,-4,2,.,.
CC(OC(=O)c1cccc([N+](=O)[O-])c1)C(=O)N1CCc2ccccc21 (stereo unspecified),-2,.,-3,11,-4,0,.,.
CCOC(=O)Cn1c(COc2ccccc2OC)[n+](C)c2ccccc21,1,0,-8,-4,-1,1,.,.
c1ccc(-[n+]2nc(Nc3cccc4ccccc34)sc2-c2c3ccccc3cc3ccccc23)cc1,-1,0,31*,5,6,3,30*,1
O=C(Nc1nnc(-c2ccc(Cl)cc2)o1)Nc1ccccc1Cl,-4,-2,-6,-2,-7,2,.,.
Cc1ccc(NC2CC(C)NC(=S)N2)cc1 (stereo unspecified),1,-3,-7,0,-4,1,.,.
CN1CCN(C(c2ccc(C(F)(F)F)cc2)c2ccc3cccnc3c2O)CC1 (stereo unspecified),0,0,14,0,-8,3,.,.
CCN(CC)S(=O)(=O)c1ccc(N2CCCC2)c(NC(=O)CN2C(=O)NC3(CCCC3)C2=O)c1,2,0,21*,4,-1,1,1,-5
C=C1CCN([C@@H](CC(C)C)C(=O)NCCC(C)C)S(=O)(=O)c2ccccc21,-1,2,-3,1,-1,1,.,.
SMILES,LYPLA1 counter,Fam108B counter,PP1 inh,LYPLA2 counter,PME-1 inh,PP5 primary,PP1 inh confirm,PP5 inh counter
CCc1cc(=O)oc2cc(C)cc(OCC(=O)N3CCC(C(=O)NC(C)C)(c4ccccc4)CC3)c12,1,-1,-2,4,3,-1,.,.
Cc1cccc(N2CCN(C(=O)c3ccc4c(c3)OCCO4)CC2)c1C,-5,-2,0,-3,-6,0,.,.
CCCCCCCCCCOC(=O)Cn1c(COc2ccc(Cl)cc2)[n+](C)c2ccccc21,0,1,48*,-2,3,6,21*,2
CCCCNc1c(-c2ccc(OC)c(SC3CCCCC3)c2)nc2cc(C)ccn12,3,10,12,10,13,6,.,.
COc1ccc(-n2c(=S)[nH]c3cc(C(=O)Nc4ccc(C)c(F)c4)ccc3c2=O)c(OC)c1,-27,-32,5,-52,-55,4,.,.
COc1ccc(O)c(/C=N/NC(=S)Nc2cccnc2)c1,2,12,-6,4,12,2,.,.
N/C(=N\OC(=O)c1ccc2ccccc2c1)c1ccccc1Cl,4,5,-5,-2,-2,0,.,.
O=C(Cc1csc(NC(=O)Nc2cccc(Cl)c2)n1)NC1CCCC1,-5,1,36*,-12,11,4,42*,-1
O=C(CCS(=O)(=O)c1ccccc1)Nc1nc(-c2ccccn2)cs1,-1,3,27*,2,0,4,37*,1
O=C(Nc1nnc(-c2ccc(Cl)cc2)o1)c1nc2ccccc2s1,-4,-1,22*,-3,1,1,26*,-4
CCOC(=O)c1cnc(-n2nc(C)cc2C)nc1NC,-2,0,-2,2,3,5,.,.
Cc1[nH]n2c(=O)cc(-c3ccc([N+](=O)[O-])cc3)nc2c1-c1ccccc1,8,12,45*,8,22,1,35*,2
